From PubChem BioAssay (Tox21)
Records with an inconclusive call do not appear. Active and inactive are the calls of the source. Unless noted, calls come from the whole dose curve; as a rule, active = well fitted curve in the direction sought with a large enough effect in the repeat runs; inconclusive = weak or mixed curves; inactive = no such curve, though single readings can be large; an effect the other way counts as inactive or inconclusive.

What was measured:
[1] = target: Luciferin 4-monooxygenase (Photinus pyralis) (UniProt P08659); experiment: qHTS assay to identify small molecule inhibitors of firefly luciferase (AID 1224835); note: nearly all actives have a fitted effect of over 25% in size; note: potency is the fitted concentration of half-maximal effect
Luciferin 4-monooxygenase (Photinus pyralis), sequence (P08659 whole entry, looked up): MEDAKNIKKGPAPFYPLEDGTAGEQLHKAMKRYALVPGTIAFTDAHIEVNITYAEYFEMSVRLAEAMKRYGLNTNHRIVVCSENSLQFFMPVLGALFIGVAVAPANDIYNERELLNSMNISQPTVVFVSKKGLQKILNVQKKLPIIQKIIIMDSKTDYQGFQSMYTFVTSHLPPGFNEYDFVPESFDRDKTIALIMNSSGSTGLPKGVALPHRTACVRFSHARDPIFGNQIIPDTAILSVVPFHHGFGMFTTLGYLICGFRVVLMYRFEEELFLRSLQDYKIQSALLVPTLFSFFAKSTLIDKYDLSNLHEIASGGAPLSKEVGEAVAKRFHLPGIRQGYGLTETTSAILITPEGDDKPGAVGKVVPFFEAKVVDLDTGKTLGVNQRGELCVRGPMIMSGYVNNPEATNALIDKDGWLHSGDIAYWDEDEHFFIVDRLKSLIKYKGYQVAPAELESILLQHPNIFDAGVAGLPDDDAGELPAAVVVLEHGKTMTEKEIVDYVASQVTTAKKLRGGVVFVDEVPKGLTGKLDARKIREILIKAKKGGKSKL
Summary of the method: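 Quantitative HTS format; KM concentrations of both substrates. Purified P. pyralis FLuc activity quantified from luminescence images.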

[2] = qHTS assay to identify small molecule antagonists of the constitutive androstane receptor (CAR) signaling pathway - cell viability counter screen (AID 1224837); note: nearly all actives have a fitted effect of over 45% in size; note: potency is the fitted concentration of half-maximal effect
Summary of the method: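 Counter screen run in HepG2-CYP2B6-hCAR cells: 4 hr settle, compound titration (15 concentrations) with 50 nM CITCO, 23 hr at 37 C/5% CO2, CellTiter-Fluor fluorescence.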

[3] = qHTS assay to identify small molecule antagonists of the estrogen related receptor signaling pathway with the pleiotropic PPARgamma coactivator (PGC) from Tox21 10K library - cell viability counter screen (AID 1224840; active = well fitted cell-killing curve with a large enough effect in the repeat runs, not every such curve was filed as active; note: nearly all actives have a fitted effect of over 40% in size; note: potency is the fitted concentration of half-maximal effect)
Summary of the method: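 Following seeding of 2,000 PGC/ERR cells/well and 6 hours' incubation, test compounds were delivered in DMSO. The plates then sat 17.5 hours at 37 C before a fluorogenic live-cell protease reagent (CellTiter-Fluor) was read after 30 min.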

[4] = qHTS assay to identify small molecule agonists of the estrogen related receptor signaling pathway with the pleiotropic PPARgamma coactivator (PGC) from Tox21 10K library (AID 1224842); note: nearly all actives have a fitted effect of over 15% in size
Summary of the method: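 PGC/ERR reporter cells (NTP line) were seeded 2,000 per well, rested 6 h at 37 C/5% CO2, then pin-dosed with compounds in DMSO for 18 h at 37 C; luciferase read by One-Glo luminescence after 30 min at room temperature.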

[5] = target: Thyrotropin receptor (Homo sapiens) (UniProt P16473); experiment: qHTS assay to identify small molecule agonists of the thyroid stimulating hormone receptor (TSHR) signaling pathway (AID 1224843; calls by dose curve; note: nearly all actives have a fitted effect of over 45% in size)
Thyrotropin receptor (Homo sapiens), sequence (P16473 whole entry, looked up): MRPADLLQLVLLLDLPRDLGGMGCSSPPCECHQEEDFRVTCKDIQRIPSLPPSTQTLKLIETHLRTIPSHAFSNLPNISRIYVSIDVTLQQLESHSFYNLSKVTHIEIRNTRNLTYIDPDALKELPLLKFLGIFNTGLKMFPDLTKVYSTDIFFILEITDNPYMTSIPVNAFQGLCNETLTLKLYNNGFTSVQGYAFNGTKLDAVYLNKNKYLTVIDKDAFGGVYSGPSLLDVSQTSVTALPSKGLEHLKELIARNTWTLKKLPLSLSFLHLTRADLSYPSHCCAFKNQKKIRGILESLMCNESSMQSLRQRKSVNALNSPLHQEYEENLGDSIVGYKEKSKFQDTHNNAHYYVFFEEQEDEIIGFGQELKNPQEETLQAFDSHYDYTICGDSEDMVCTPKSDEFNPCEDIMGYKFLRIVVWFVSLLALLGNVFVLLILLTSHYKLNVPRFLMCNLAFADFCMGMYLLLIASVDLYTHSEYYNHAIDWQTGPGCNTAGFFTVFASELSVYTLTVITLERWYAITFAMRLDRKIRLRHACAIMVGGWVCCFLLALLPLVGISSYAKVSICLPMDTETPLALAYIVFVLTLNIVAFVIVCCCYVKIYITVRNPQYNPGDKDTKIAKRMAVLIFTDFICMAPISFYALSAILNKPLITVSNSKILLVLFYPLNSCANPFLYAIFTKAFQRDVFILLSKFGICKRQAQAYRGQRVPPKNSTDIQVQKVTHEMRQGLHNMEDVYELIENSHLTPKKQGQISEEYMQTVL
Summary of the method: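 TSHR-expressing HEK293 cells (800 per well) were exposed to compounds for 30 min at room temperature. cAMP was then detected by HTRF competition with cAMP-d2 and anti-cAMP cryptate, read after 1 h at room temperature. Fifteen concentrations, triplicate.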

[6] = qHTS assay to identify small molecule agonists of the hypoxia (HIF-1) signaling pathway - cell viability counter screen (AID 1224844; calls by dose curve; note: nearly all actives have a fitted effect of over 50% in size; note: potency is the fitted concentration of half-maximal effect)
Summary of the method: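 Cells (HRE-bla ME-180, 2,000 per well) sat 5 hrs at 37C, got compound for 17 hrs, were read for CCF4-AM FRET, and were finally lysed with CellTiter-Glo for a 30 min room-temperature luminescence read.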

[7] = qHTS assay to identify small molecule agonists of H2AX (AID 1224845; active = well fitted activation curve with a large enough effect in the signal ratio in the repeat runs, not every such curve was filed as active; the % refers to the signal ratio)
Summary of the method: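 Wild-type CHO-K1 cells plated overnight, then exposed 3 hr at 37C to compounds at 15 concentrations (0.76% DMSO). Lysed, then HTRF anti-pH2AX(S139)-cryptate/anti-H2AX-d2 detection after 24 hr at room temperature; emissions 665 and 620 nm.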

[8] = qHTS assay to identify small molecule agonists of the hypoxia (HIF-1) signaling pathway (AID 1224846; active = well fitted activation curve with a large enough effect in the signal ratio in the repeat runs, not every such curve was filed as active; the % refers to the signal ratio)
Summary of the method: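 A low-serum medium (0.5% dialyzed FBS) holding 2,000 HRE-bla ME-180 cells per well is preincubated for 5 hrs, dosed with compounds by pintool, and kept a further 17 hrs at 37C, 5% CO2 before CCF4-AM FRET detection of beta-lactamase.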

[9] = qHTS assay to identify small molecule agonists of H2AX - cell viability counter screen (AID 1224847; calls by dose curve; note: top concentration of the series differs between compounds; nearly all actives have a fitted effect of over 30% in size)
Summary of the method: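 Wild-type CHO-K1 cells (10% FBS medium) were plated overnight at 37C, exposed to compounds at 15 concentrations for 3 hr at 37C (0.76% DMSO final), and viability was read as CellTiter-Glo luminescence after 30 min at room temperature.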

[10] = qHTS assay to identify small molecule antagonists of the estrogen related receptor (ERR) signaling pathway from Tox21 library (AID 1224848); note: nearly all actives have a fitted effect of over 50% in size; note: potency is the fitted concentration of half-maximal effect
Summary of the method: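 Cells: ERR line, 2,000/well; 6 h preincubation 37 C/5% CO2. Cpd in DMSO via pin tool; 18 h, 37 C. ONE-Glo, 30 min RT, luminescence.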

[11] = qHTS assay to identify small molecule agonists of the estrogen related receptor (ERR) signaling pathway from Tox21 library (AID 1224849; calls by dose curve; note: nearly all actives have a fitted effect of over 15% in size); settings: ERR reporter cell line, ONE-Glo luciferase, 18 h; at 92.4 µM (top of the series) unless noted
Summary of the method: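 Screening used an NTP-provided ERR luciferase cell line. Compounds in DMSO were added 6 h after seeding and left 18 h at 37 C before a 30 min ONE-Glo step and luminescence reading.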

[12] = qHTS RealTime-Glo MT Cell Viability Assay in HepG2 cells - 24 hour (AID 1224867); note: nearly all actives have a fitted effect of over 50% in size; note: potency is the fitted concentration of half-maximal effect
Summary of the method: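 HepG2 cells (600/well) were dispensed with RealTime-Glo reagents, incubated 5 h at 37 °C, then treated with compounds in DMSO for up to 40 h. Nonlytic NanoLuc luminescence reflecting viable cells was read at each stated time point.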

[13] = qHTS RealTime-Glo MT Cell Viability Assay in HEK293 cells - 32 hour (AID 1224868); note: nearly all actives have a fitted effect of over 50% in size; note: potency is the fitted concentration of half-maximal effect; for activity change, negative = cytotoxic: top concentration of the series differs between compounds
Summary of the method: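 HEK293 cells seeded with NanoLuc/prosubstrate reagent, rested 5 h at 37 C, then dosed and kept at 37 C up to 40 h. Nonlytic real-time luminescence from viable cells read at 0, 8, 16, 24, 32 and 40 h.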

[14] = A CellTox Green Cytotoxicity Assay to monitor cytotoxicity in HEK293 cells - 0 hour (AID 1224869); note: nearly all actives have a fitted effect of over 50% in size
Summary of the method: (§1)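 Fluorescence intensity, read at 0, 8, 16, 24, 32 and 40 h of compound treatment, reflected dye binding to DNA of dead HEK293 cells; compounds (23 nL, DMSO) were added 5 h after plating cells with reagent.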

[15] = A CellTox Green Cytotoxicity Assay to monitor cytotoxicity in HEK293 cells - 40 hour (AID 1224871); note: nearly all actives have a fitted effect of over 45% in size; note: potency is the fitted concentration of half-maximal effect
Summary of the method: as §1

[16] = target: Nuclear receptor subfamily 1 group I member 3 (Homo sapiens) (UniProt Q14994); experiment: qHTS assay to identify small molecule antagonists of the constitutive androstane receptor (CAR) signaling pathway (AID 1224838); note: nearly all actives have a fitted effect of over 40% in size; note: potency is the fitted concentration of half-maximal effect
Nuclear receptor subfamily 1 group I member 3 (Homo sapiens), sequence (Q14994 whole entry, looked up): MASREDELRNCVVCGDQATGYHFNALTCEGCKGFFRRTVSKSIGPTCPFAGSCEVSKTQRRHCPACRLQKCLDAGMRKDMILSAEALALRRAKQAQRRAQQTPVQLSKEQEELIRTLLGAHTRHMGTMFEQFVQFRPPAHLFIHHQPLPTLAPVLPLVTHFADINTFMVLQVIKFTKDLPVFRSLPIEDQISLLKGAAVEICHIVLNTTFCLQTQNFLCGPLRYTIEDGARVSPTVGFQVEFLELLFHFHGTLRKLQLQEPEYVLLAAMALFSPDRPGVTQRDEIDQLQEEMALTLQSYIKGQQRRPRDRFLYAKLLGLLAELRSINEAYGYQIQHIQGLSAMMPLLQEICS
Summary of the method: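 Cell line: HepG2 double-stable for hCAR and CYP2B6-2.2kb reporter. Agonist: CITCO, 50 nM final. Compounds: 15 concentrations, 24 h, 37 C. Detection: ONE-Glo luminescence.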

[17] = target: Nuclear receptor subfamily 1 group I member 3 (Homo sapiens) (UniProt Q14994); experiment: qHTS assay to identify small molecule agonists of the constitutive androstane receptor (CAR) signaling pathway (AID 1224839); note: nearly all actives have a fitted effect of over 15% in size; note: potency is the fitted concentration of half-maximal effect;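 for activation: HepG2 cells stably carrying human CAR and a CYP2B6 luciferase reporter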
Summary of the method: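 HepG2 cells stably expressing hCAR and a CYP2B6-2.2kb luciferase reporter were treated with compounds at 15 concentrations plus 0.75 uM PK11195 (final) for 24 h at 37 C; luminescence was read after ONE-Glo addition.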

[18] = qHTS assay to identify small molecule antagonists of the estrogen related receptor signaling pathway with the pleiotropic PPARgamma coactivator (PGC) from Tox21 10K library (AID 1224841; call rule not given here; note: potency is the fitted concentration of half-maximal effect)
Summary of the method: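 qHTS antagonist format: PGC/ERR cells, 2k/well, compound in DMSO by pin transfer after 6 h attachment, 18 h treatment at 37 C, One-Glo luminescence read at 30 min.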

[19] = qHTS RealTime-Glo MT Cell Viability Assay in HepG2 cells - 40 hour (AID 1224870); note: nearly all actives have a fitted effect of over 50% in size
Summary of the method: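 HepG2 cells mixed with RealTime-Glo MT reagents (NanoLuc plus cell-permeant prosubstrate) were seeded at 600 cells/well, incubated 5 h at 37 C/5% CO2, then pinned with compounds in DMSO; nonlytic luminescence tracked viability during 40 h treatment.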
% is set by controls: 0 for no effect and ±100 for the full control effect.

CC(=O)OC1CCCCC1
inactive: Potency [1] | Potency [2] | Potency [3] | Potency [4] | Potency [5] | Potency [6] | Potency [7] | outcome [8] | Potency [9] | Potency [10] | activity change, positive = activation [11] 5.62% | Potency [12] | Potency [13] | Potency [14] | Potency [15]

COc1ccc2sc(C(=O)Nc3nnn[nH]3)c(OC(C)C)c2c1
inactive: Potency [1] | Potency [17] | Potency [4] | Potency [5] | Potency [7] | outcome [8] | Potency [9] | activity change, positive = activation [11] -42.5% | Potency [12] | Potency [14] | Potency [19] | Potency [15]
active: Potency [16] 27.2 µM | Potency [18] 24.2 µM | Potency [6] 24.5 µM | Potency [10] 24.2 µM | Potency [13] 27.4 µM

Clc1ccc(C(Cn2ccnc2)OCc2ccsc2Cl)c(Cl)c1 (configuration not stated)
active: Potency [17] 23.7 µM | Potency [18] 18.8 µM | Potency [10] 18.8 µM | Potency [13] 19 µM
inactive: Potency [1] | Potency [16] | Potency [6] | activity change, positive = activation [11] -53.5% [at 42.5 µM] | Potency [14]

CCC(=O)OCCc1ccccc1
inactive: Potency [1] | Potency [2] | Potency [17] | Potency [7] | outcome [8] | Potency [9] | Potency [12] | Potency [13] | Potency [14] | Potency [19] | Potency [15]

Cc1cc(Nc2ccc(O)cc2)ccc1N
active: Potency [1] 63 µM | Potency [3] 24.2 µM | Potency [18] 15.3 µM | Potency [6] 24.4 µM | Potency [10] 19.2 µM | Potency [12] 48.8 µM | Potency [13] 19.4 µM | Potency [15] 24.4 µM
inactive: Potency [16] | Potency [17] | Potency [4] | activity change, positive = activation [11] -47.7% | Potency [14]

CCOC(=O)C1=C(C)NC(C)=C(C(=O)OCC)C1c1ccccc1/C=C/C(=O)OC(C)(C)C
inactive: Potency [1] | Potency [16] | Potency [5] | Potency [7] | activity change, positive = activation [11] -56.8% [at 42.5 µM] | Potency [14] | Potency [15]
active: Potency [10] 13.3 µM

CO[C@H]1C=CO[C@@]2(C)Oc3c(C)c(O)c4c(O)c(cc(O)c4c3C2=O)NC(=O)/C(C)=C\C=C/[C@H](C)[C@H](O)[C@@H](C)[C@@H](O)[C@@H](C)[C@H](OC(C)=O)[C@@H]1C
active: Potency [2] 48.9 µM
inactive: Potency [1] | Potency [16] | Potency [18] | Potency [9] | activity change, positive = activation [11] -31.9% | Potency [12] | Potency [13] | Potency [14] | Potency [19] | Potency [15]

CCN1CCN(c2cc(-c3ccc(F)cc3)c3c(n2)CCCCCC3)CC1
inactive: activity change, negative = inhibition [1] -0.963% [at 23.6 µM] | activity change, negative = cytotoxicity [2] 3.17% [at 19 µM] | activation [17] -1.24% [at 19 µM] | viability change, negative = cytotoxic [3] 18% [at 19 µM] | activity, negative = inhibition [18] 3.89% [at 19 µM] | activation [4] -0.232% [at 19 µM] | activation [5] -12.2% [at 19 µM] | activity change, negative = cytotoxicity [6] 0.919% [at 15.8 µM] | activation (H2AX phosphorylation) [7] 3.44% [at 31.6 µM] | activation [8] 1.71% [at 15.8 µM] | activity change, negative = cytotoxicity [9] -6.38% [at 31.6 µM] | activity, negative = inhibition [10] -10.2% [at 19 µM] | activity change, positive = activation [11] -5.69% [at 19 µM] | activity change, negative = cytotoxicity [12] -8.27% [at 15.8 µM] | activity change, negative = cytotoxic [13] -11.6% [at 15.8 µM] | cytotoxicity [14] -14.4% [at 15.8 µM] | activity change, negative = cytotoxic [19] -8.41% [at 15.8 µM] | cytotoxicity increase [15] 9.69% [at 15.8 µM]
